Test results as given in PubChem BioAssay (NCATS).
Active and inactive are the calls of the source. Calls follow the shape of the dose curve; as a rule, active = well fitted inhibition curve with a large enough effect; inconclusive = small, poorly fitted or top-dose-only effect; inactive = no such curve, though single readings can be large or run the other way.

These molecules were tested against Single-stranded DNA cytosine deaminase (Homo sapiens) (UniProt Q9GZX7) (assay: Validation qHTS assay for inhibitors of Activation Induced Cytidine Deaminase (AID): AID signal (AID 1347429)). Settings: Recombinant AID, FRET ssDNA deamination with UDG, fluorescence; series mostly up to 115 µM; activity change, negative = inhibition: at the top concentration.
From the text: Assay Provider (PI) Patricia Gearhart Ph.D. National Institute on Aging National Institute of Health (NIH), Bethesda, MD Assay Provider (PI) Rahul Kohli Ph.D. Perelman School of Medicine University of Pennsylvania, Philadelphia, PA Activation-Induced Deaminase (AID) is a cytosine deaminase which converts cytosine into uracil within stretches of ssDNA. The presence of uracil in DNA initiates a cascade of mutagenic DNA repair to introduce point mutations and DNA double strand breaks. Specific targeting of AID to the immunoglobulin heavy chain loci (Igh) promotes mutagenesis in the antibody variable region for somatic hypermutation (SHM) or switch regions leading to class switch recombination (CSR). However, AID also plays a role in accumulating unnecessary mutations across the genome. Mis-targeting of AID results in the initiation of tumor development and leads to greater drug resistance among cancer cells when continually expressed. To identify an AID inhibitor, a small molecule library will be screened in collaboration with NCATS core facility at NIH. To confirm biological function, inhibitors will be examined in an in vitro murine B-cell activation assay and subsequent secondary validation screens. Top molecules will be further screened to identify inhibitory efficacy against a wild type primary splenocytes assay. Using these approaches, we hope to identify a small molecule with great efficacy and low toxicity for use as a molecular probe to further characterize AID's intricacies, or even as a therapeutic. A FRET based analysis of cytosine deamination, was developed to identify potential inhibitors of AID catalytic activity. This screen has two signal output, Read 1 evaluates the AID inhibition response. The second readout (Read 2) evaluates UDG response and is uses as a counterscreen to exclude false positive inhibitors. Inhibition in AID and inactivity in the UDG signal is the desired outcome for this assay.
PROTOCOL TABLE SEQUENCE No. (e.g., 1, 2, 3, etc.); […] (e.g., Cells, Incubation, Reagent, etc.); VALUE; DESCRIPTION 1a; Reagent; 3 uL; [4/3x] […] 250 nM DJC20 / 250 nM DJC23 [Substrate] 5; Time; 4 hr; incubation at room temperature 6; Reagent; 4 uL; [2x] 250 mM NaOH 7; Time; 15 sec; centrifuge at 1000 rpm 8; Time; 30 min; incubation at room temperature 9a; Detection; fluorescence (Read 1: AID); EnVision (PerkinElmer) plate reader, 540 excitation and 590 emission filters 9b; Detection; fluorescence (Read 2: UDG); EnVision (PerkinElmer) plate reader, 560 excitation and 665 emission filters NOTES (numbers refer to sequence above) 1a; Reagents were dispensed in a medium-binding black solid-bottom Greiner plates (789176F) using a BioRptr liquid dispenser. Dispense 3 uL of [4/3x] 1 uM AID (provided by Kohli lab) and [4/3x] 2 U/mL UDG (NEB M0280L) into columns 1, 2, 5 to 48. 1b; Dispense 3 uL of [4/3x] 2 U/mL UDG into column 3. 1c; Dispense 3 uL of [4/3x] 1 uM AID into column 4. 2a; Compound ([…] [uM] (0.64; 3.2; 16; 80; 400; 2,000; 10,000; 20,000) double pin-transferred (Dip Factor = 2) using the Kalypsys (Wako USA) pintool equipped with a 1536 pinhead for a final concentration range of 7.32 nM - 114 uM. 2b; 10 mM Aurintricarboxylic Acid (Sigma A1895) (ATA, 8-point, n = 2, 1:2.5 dilution in column 2) double pin-transferred (Dip Factor = 2) using the Kalypsys (Wako USA) pintool equipped with a 1536 pinhead for a [final] range of 186 nM - 114 uM. 3; Room temperature incubation. 4; Dispense 1 uL of substrate mixture from the Kohli lab [4x] […] DJC20 and [4x] 250 nM DJC23 into columns 1 to 48 . 5; Room temperature incubation. 6; Dispense 4 uL of substrate mixture [2x] 250 mM NaOH into columns 1 to 48. 7; Centrifugation step to remove bubbles. 8; Room temperature incubation 9a; Fluorescence signal (column label AID) was read using the EnVision plate reader. Excitation filter = 540(8) nm, barcode = 311; Emission filter = 590(20) nm, barcode = 217; Mirror = D555, barcode = 405. […]
% is scaled to controls: 0 for no effect and ±100 for the full control effect; potency is read from the fitted curve at half-maximal effect.

Chain of Single-stranded DNA cytosine deaminase (Homo sapiens) (Q9GZX7 whole entry, looked up): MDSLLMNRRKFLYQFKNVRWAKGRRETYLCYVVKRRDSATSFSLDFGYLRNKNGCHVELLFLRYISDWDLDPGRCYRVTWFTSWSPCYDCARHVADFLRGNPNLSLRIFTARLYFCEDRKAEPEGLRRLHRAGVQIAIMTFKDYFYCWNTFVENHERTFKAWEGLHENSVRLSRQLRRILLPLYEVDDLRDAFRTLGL

SMILES | activity change, negative = inhibition | Potency
Cc1cc(Cn2cnc3c2C[C@@H](C(=O)O)N(C(=O)C(c2ccccc2)c2ccccc2)C3)ccc1N | 27.6% (inactive) | –
O=c1onc2cnc3ccccc3n12 | -4.41% (inactive) | –
Nc1ncnc2c1ncn2C1CCCC1 | 21.6% (inactive) | –
CCCCCC[C@@H]([C@@H](C)O)n1cnc2c(N)ncnc21 | 21.3% (inactive) | –
O=C(O)C1=CCCNC1 | 10.1% (inactive) | –
C=CCN1CCc2cc(O)c(O)cc2C(c2ccccc2)C1 (stereo not given) | 9.41% (inactive) | –
Oc1ccc(Cn2cc[nH]c2=S)cc1 | 18.3% (inactive) | –
O=[N+]([O-])c1cccc2cn[nH]c12 | 20.2% (inactive) | –
COc1cc([C@@H]2c3cc4c(cc3[C@H](O)C3COC(=O)[C@@H]32)OCO4)cc(OC)c1OC (stereo not given in full) | 17.3% (inactive) | –
CCN1C(=O)C=CC1=O | 9.98% (inactive) | –
C[C@@H](NCCc1ccc(O)cc1)[C@@H](O)c1ccc(O)cc1 | 14% (inactive) | –
Nc1nc2c(cnn2CCc2ccccc2)c2nc(-c3ccco3)nn12 | 24.9% (inactive) | –
CC(N)=NCCCC[C@@H](N)C(=O)O | 20.1% (inactive) | –
O=C(O)C1CCCNC1 (stereo not given) | 4.48% (inactive) | –
N[C@@H](Cc1ccc(O)c(I)c1)C(=O)O | 14.4% (inactive) | –
CC(O)C(O)[C@H]1CNc2nc(N)[nH]c(=O)c2N1 (stereo not given in full) | 69.3% (inactive) | –
CCCn1c(=O)c2c(ncn2C)n(CCC)c1=O | 18.1% (inactive) | –
NC(N)=NC(N)=Nc1cccc(Cl)c1 | 10.2% (inactive) | –
N[C@@H](CCCC(=O)O)C(=O)O | 9.27% (inactive) | –
CC1CCN(CC[C@H]2CCCN2S(=O)(=O)c2cccc(O)c2)CC1 | 28.6% (inactive) | –

SMILES | activity change, negative = inhibition | Potency
COc1ccccc1N1CCN(CCCNc2c(C)c(=O)n(C)c(=O)n2C)CC1 | -6.31% (inactive) | –
Oc1ccc(/C=C/c2ccc(/C=C/c3ccc(O)cc3)c(Br)c2)cc1 | 64.6% (inactive) | –
CSC(N)=NCCC[C@H](N)C(=O)O | 21.1% (inactive) | –
C=CCN1CCc2c(cc(O)c(O)c2Br)[C@@H](c2ccccc2)C1 | 15.7% (inactive) | –
CO/N=C(\C(=O)N[C@@H]1C(=O)N2C(C(=O)O)=C(CSc3nc(=O)c(O)nn3C)CSC12)c1csc(N)n1 (stereo not given in full) | 47.2% (inactive) | –
CC(=O)N[C@@H](Cc1c[nH]c2ccccc12)C(=O)OCc1cc(C(F)(F)F)cc(C(F)(F)F)c1 | 11.1% (inactive) | –
CCCn1c(=O)c(C)cn2nc(N)nc12 | 18.5% (inactive) | –
O=C(O)c1ccccc1Nc1cccc(OCc2ccc3ccccc3n2)c1 | -4.72% (inactive) | –
CC(C)[C@@H]1CC[C@@H](C)C[C@@H]1P(=O)(c1ccccc1)c1ccccc1 | 3.25% (inactive) | –
CCCCC[C@H](CC(=O)NO)C(=O)N[C@H](C(=O)N1CCC[C@H]1CO)C(C)C | 20.8% (inactive) | –
Oc1cc(O)c2c(c1)O[C@H](c1ccc(O)c(O)c1)[C@@H](O)C2 | 8.26% (inactive) | –
O[Si](CCCN1CCCCC1)(c1ccc(F)cc1)C1CCCCC1 (stereo not given) | 17% (inactive) | –
N[C@H](C(=O)O)c1cc(O)cc(O)c1 | 104% (inactive) | –
CCn1c(=O)[nH]c2cc(Cl)c(Cl)cc21 | 15.9% (inactive) | –
NC[C@@H]1O[C@H](c2ccccc2)Cc2c1ccc(O)c2O | 24.7% (inactive) | –
CCCc1c(-c2ccc(O)cc2)nn(-c2ccc(O)cc2)c1-c1ccc(O)cc1 | 20.1% (inactive) | –
CCCC[C@@]1(C2CCCC2)Cc2cc(OCC(=O)O)c(Cl)c(Cl)c2C1=O | -7.9% (inactive) | –
CCCCCCC/C=C\CCCCCCCCC(=O)O | – | 70.8 µM (active)
CC(C)Cn1c(=O)n(C)c(=O)c2[nH]cnc21 | 14.5% (inactive) | –
O=C(O)/C(=C/c1c(C(=O)O)[nH]c2cc(Cl)cc(Cl)c12)c1ccccc1 | 18.3% (inactive) | –
